Source: PubChem
Cycloheximide cs – affects cycloheximide protein synthesis inhibition readout, counter-screen | cell reporter, cycloheximide protein synthesis inhibition counterscreen | max response, % | actives 12% (n = 300,000) | AID 2314; in the data active means max response mostly above about 13%, no sharp cut-off; inactive means mostly below about 14%; further: read at 38.3 µM for the half of the compounds with a filed dose
Shiga toxin inh – blocks Shiga toxin action in Vero cells; Vero cells, Shiga toxin protein synthesis inhibition reporter; inhibition, % at 38.7 µM; actives 9.2% (n = 290,000); in the data active means inhibition mostly above about 28%, no sharp cut-off; inactive means mostly below about 43%
MARV entry inh – inhibitors of Marburg virus binding or cell entry; Potency, µM (doses to about 37.8 µM), most hits filed as inhibitors; Marburg virus pseudotyped entry inhibition, cell reporter; actives 1.8% (n = 300,000); calls by dose curve; tested in HEK293 cells
LASV entry inh – blocks Lassa virus binding to or entry into cells. Potency, µM (series often up to 37.9 µM), usual class: inhibitors. actives 1.2% (n = 300,000). AID 540256. Lassa virus pseudotype entry inhibition, cell reporter; calls by dose curve; tested in HEK293 cells; further: nearly all actives have a fitted effect of over 50% in size
AMA1-RON2 inh – inhibitors of Plasmodium falciparum AMA1-RON2 interaction; AlphaScreen AMA1-biotinylated RON2 peptide binding; Potency, µM (titrated, usually from 58.2 µM), usual class: inhibitors; actives 0.2% (n = 360,000); AID 720542; active means well fitted inhibition curve with a large enough effect; inconclusive means small, poorly fitted or top-dose-only effect; inactive means no such curve, though single readings can be large or run the other way; further: nearly all actives have a fitted effect of over 45% in size
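AMA1 (3D7) with his tag at 25 nM final met compounds first, then biotinylated RON2 peptide at 25 nM; detection used donor plus acceptor beads, 10 µg/mL apiece, read by AlphaScreen after 30 min at room temperature.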
A number is an active result; n = inactive; u = inconclusive; x = no result shown; + = active, no number; [ ] = remark or other dose. Many of the other results were omitted from the sample, so hits are more common in it than they were.

SMILES	Cycloheximide cs	Shiga toxin inh	MARV entry inh	LASV entry inh	AMA1-RON2 inh
Cc1cc(NC(=O)c2ccc(COc3ccccc3Cl)o2)no1	n	n	u	n	n
COC(=O)[C@@H]1CCCN1C(=O)CCc1nnc(C2CCCCC2)o1	14	16	u	n	n
CCc1ccc(C2CC(=O)c3c([nH]c(C(=O)OC4CCCCCC4)c3C)C2)cc1 (stereo unspecified)	x	x	n	n	x
O=C(Nc1ccc2c(c1)OCCO2)c1ccc2nccnc2c1	33	n	u	u	n
O=C(Nc1cc(Cl)cc(Cl)c1)c1cccc(OC(F)F)c1	15	n	n	n	n
O=C1CCCN1c1cccc(Br)c1	n	n	n	n	n
Cc1cc(C)c(C)c(S(=O)(=O)NCCN2CCOCC2)c1C	n	n	n	n	n
COc1ccc(CCNC(=O)c2ccc(SC)cc2OC)cc1	n	n	u	n	n
COc1ccccc1CNC(=O)COc1ccccc1C(=O)c1cnn(-c2ccccc2)c1	x	x	x	x	n
Cc1cc(/C=C2\C(=O)NC(=O)N(c3cccc(Br)c3)C2=O)c(C)n1C	n	n	n	n	n
CC(C)(C)c1ccc(C(=O)NCC(=O)OCC(=O)Nc2ccc3c(c2)OCCO3)cc1	12	n	n	n	n
COc1cc(C)ccc1OCCOc1c(C)cccc1Cl	23.9	57.3	n	n	n
O=C(CCCCl)Nc1nc(-c2ccc3c(c2)OCCO3)cs1	30.9	69.8	n	u	n
Cc1csc(NC(=S)NC(=O)c2ccccc2)n1	22	61	u	n	n
Cc1nn(C(C)(C)C)c(OC(=O)C(C)(C)C)c1Sc1ccccc1	x	x	n	u	x
O=C(OCc1ccccc1)N1C=CCC[C@@H]1c1c(Cl)cccc1Br	x	x	x	x	n
Nc1nc2ccc(Br)cc2s1	x	x	x	x	n
CCOc1ccc(/C=C2/SC(=O)NC2=S)cc1	35	46	u	u	n
CO/C([O-])=N/c1c[n+](-c2ccc(C)cc2)no1	22	43	n	n	n
COC(=O)N/N=C/C1=CCC2CC1C2(C)C (stereo unspecified)	n	n	n	n	n
Cc1nn(-c2ccccc2)c(C)c1NC(=O)COC(=O)c1ccc(Cl)c(S(N)(=O)=O)c1	x	x	n	n	n
O=C(Nc1ncc([N+](=O)[O-])s1)c1ccccc1Br	50	65	x	x	n
Cc1cccc2c1NC(=O)/C2=C\C(=O)c1cccs1	15.2	n	u	u	n
Cc1ccccc1NC(=O)CN1C(=O)CCn2nc(-c3cccn3C)cc21	x	x	x	n	x
Cc1noc(C)c1C(=O)NCc1cccs1	n	n	u	n	n
SMILES	Cycloheximide cs	Shiga toxin inh	MARV entry inh	LASV entry inh	AMA1-RON2 inh
Cc1nc2cc3ccccc3cc2n1C	19	48	u	n	n[2.32 µM]
CCOC(=O)N1CCN(C(=O)C2CCN(C(=O)c3ccccc3C)CC2)CC1	x	x	n	u	n
Fc1ccccc1-c1nc(-c2ccncc2)no1	24	41	x	x	n
Cc1csc(NC(=O)c2ccc[nH]c2=O)n1	36	x	x	x	n
COc1ccc(N/C=C/C(=O)c2ccc(Oc3ncccn3)cc2)cc1	n	n	n	n	n
Cc1cccc(N(CC(=O)NCCSc2ccc(Cl)cc2)S(C)(=O)=O)c1C	x	x	n	u	x
CC(=O)Nc1cccc(Oc2ccc(-c3noc(C)n3)cc2)c1	44.1	79.3	u	u	n
c1ccc(-c2ccc(-n3ccnc3)cc2)cc1	8.0	n	n	n	n
CCC(=O)Nc1ccc(S(=O)(=O)NC[C@H]2O[C@@H](n3cc(C)c(=O)[nH]c3=O)C[C@@H]2O)cc1	x	x	x	x	n
OC1(Cc2cc(-c3ccccc3)no2)CCN(CCCc2ccccc2)CC1	n	n	x	x	n
Cc1ccc2c(c1)N(C(=O)N1CCC(C(=O)NCCc3ccc(Cl)cc3)CC1)CC(C)O2 (stereo unspecified)	x	x	x	n	x
N#Cc1nc(-c2ccccc2)oc1NCCCn1ccnc1	16	n	n	u	n
CN(C(=O)c1cccc(NC(=O)Cc2ccc(NC(=O)C3CCN(C(=O)C4CC4)CC3)cc2)c1)C1CCCCC1	x	x	x	x	n
CCC(C)[C@H](NC(=O)OC(C)(C)C)C(=O)NCC1CCC(C(=O)N[C@@H](Cc2ccccc2)C(=O)O)CC1 (stereo partly specified)	n	n	x	x	n
CCOC(=O)Cc1nnc(NC(=O)CSc2nc3ccccc3[nH]2)s1	n	n	n	n	n
CCCCN(C(=O)c1ccc(-n2nc(C)cc2C)cc1)c1c(N)n(CCC)c(=O)[nH]c1=O	x	x	n	n	n
CC(=O)Nc1ccc2c(COC(=O)CC3Sc4ccccc4NC3=O)cc(=O)oc2c1 (stereo unspecified)	n	n	n	n	n
Cc1cccc2nc(CSc3nnc(N)s3)cn12	22.1	65.2	n	n	n
Cc1c(Cl)cccc1N/C(SCC(=O)N1CCCCCC1)=C(/C#N)c1nc2ccccc2s1	n	n	11µM	u	n
S=C(N/N=C/c1ccccc1Cl)Nc1ccccc1	54	122	n	u	n
Cc1ccc(C(=O)Oc2oc(-c3ccco3)nc2C=Nc2ccccc2)cc1	31.4	89.1	n	x	x
Cc1ccc(C)c(NC(=O)CSc2cccc3cccnc23)c1	n	n	n	n	n
CCC(C)(C)NC(=O)CCCSc1nc2ccccc2s1	60.6	118.1	n	u	n
N/C(Cc1cccs1)=N\OC(=O)COc1ccccc1	22.4	n	u	n	n
O=C(NCc1ccc2c(c1)OCO2)c1ccco1	n	n	n	n	n
SMILES	Cycloheximide cs	Shiga toxin inh	MARV entry inh	LASV entry inh	AMA1-RON2 inh
O=c1c2c(nc3cc(-c4ccccc4)[nH]n13)CCC2	58	95	n	4µM	n
COc1ccc(C(=S)Nc2ccc(C)cc2)cc1	51.3	79.2	u	n	n
CCCSC(=O)N(CC)CC(=O)Nc1c(CC)cccc1CC	n	n	n	n	n
O=C(O)C/C(=C\c1ccc2c(c1)OCO2)c1nc2ccccc2s1	32.1	69.0	n	n	n
COc1ccc(C(C)=O)cc1CC(C(=O)c1ccccc1)N(C)C (stereo unspecified)	22	n	u	n	n
COc1ccc(-c2nnc(Nc3nc4c(OC)cccc4s3)o2)c(OC)c1	18	43	u	u	n
CC(CC(=O)c1cccs1)CC(=O)c1cccs1	56	+	u	n	n
CC(=O)/C(C#N)=C1\NC(=O)C(Cc2ccccc2Cl)S1 (stereo unspecified)	n	n	u	2.31µM	n
C[C@H](CO)NC(=O)c1nc[nH]c1C(=O)N[C@H](C)c1ccccc1	x	x	x	x	n
CCOC(=O)c1c(NC(=O)C(C)N2CCN(C(=O)c3ccco3)CC2)sc2c1CCCC2 (stereo unspecified)	19	n	u	11µM	u
O=C(Nc1ccccc1)Nc1ccccc1	48.1	92.9	x	x	n
CN(C)c1ccc(/C=C2/C(=O)N(c3ccc([N+](=O)[O-])cc3)N=C2N2CCOCC2)cc1	n	n	x	x	x
CCOc1ccc(Oc2ccc(Cl)cc2N)cc1	24	29	x	x	n
Cc1cc(NC(=O)CSCc2ccccc2)no1	n	n	x	x	n
COc1ccc(/C(C)=N/NC(=O)c2ccccc2N)cc1	34	78	u	n	n
